Results: PubChem BioAssay (NCATS)
Results filed as inconclusive are left out. Where a call stands in place of a potency, no number is given. The source made the active and inactive calls. The call rests on the fitted dose curve; in most records, active means well fitted cell-killing curve with a large enough effect; inconclusive means small, poorly fitted or top-dose-only effect, or effect the other way; inactive means no such curve, though single readings can be large or run the other way.
Potency means the concentration at half of the fitted maximal effect.

Test: Quantitative High-Throughput drug screen in 47 multiple myeloma cell lines against the NCATS MIPE library collection: RPMI8226_ATCC cell viability assay (AID 1919871); further: nearly all actives have a fitted effect of over 30% in size
Settings: RPMI8226 myeloma viability, CellTiter-Glo ATP luminescence, 48 h; series mostly up to 45.8 µM
Text: PI: Beverly A. Mock Ph.D.
Laboratory of Cancer Biology and Genetics,
Center for Cancer Research, National Cancer Institute,
National Institute of Health, Bethesda, Maryland
Drug resistance and disease progression are common in multiple myeloma (MM) patients, underscoring the need for new therapeutic combinations. […] We hypothesized that effective combinations would reduce MYC expression and enhance p16 activity. […] These preclinical data identify potentially useful drug combinations for evaluation in drug-resistant MM and reveal potential mechanisms of combined drug sensitivity.
Described herein is the primary MIPE qHTS used to cherrypick compounds. Validated compounds were then further tested for potential synergistic activiy.
[1] Peat TJ, Gaikwad SM, Dubois W, Gyabaah-Kessie N, Zhang S, Gorjifard S, Phyo Z, Andres M, Hughitt VK, Simpson RM, Miller MA, Girvin AT, Taylor A, Williams D, D'Antonio N, Zhang Y, Rajagopalan A, Flietner E, Wilson K, Zhang X, Shinn P, Klumpp-Thomas C, McKnight C, Itkin Z, Chen L, Kazandijian D, Zhang J, Michalowski AM, Simmons JK, Keats J, Thomas CJ, Mock BA. Drug combinations identified by high-throughput screening promote cell cycle transition and upregulate Smad pathways in myeloma. Cancer Lett. 2023 Aug 1;568:216284. doi: 10.1016/j.canlet.2023.216284. Epub 2023 Jun 24. PMID: 37356470; PMCID: PMC10408729.
SEQUENCE No. (e.g., 1, 2, 3, etc.); […] (e.g., Cells, Incubation, Reagent, etc.); VALUE and DESCRIPTION.
1; Cells; 5 uL; white, solid bottom 1536-well Greiner assay plate.
2; Compounds; 23 nL; Kalypsis pin tool (Wako USA) equipped with a 1536-well pin head to transfer to the assay plates.
3; Incubation; 48 hours; 37C incubation.
4; Reagent;5uL; CellTiter Glo (Promega).
5; Detector; 425V; Luminescence; Viewlux PerkinElmer.
NOTES (numbers refer to Sequence numbers above)
1. The cell-based screening methods employed in this study were like those previously published. Briefly, the corresponding myeloma cell lines were screened in 1,536-well plates with 500 cells, 5-uL per well for inhibition of cell viability (assessed by measuring ATP levels with CellTiterGlo).
2. NCATS MIPE 4.0 library of approved and investigational drugs were added using the Kalypsis pin tool. Wells treated with DMSO only for 100% viability and media only for 0% viability were used as controls.
3. The assay plates were covered and incubated for 48 hours in a 37C, 5% CO2 incubator with controlled humidity.
4. After 48 hours, CellTilter-GloTM luminescent substrate mix (Promega) reagent was added to the assay plate and plates we incubated for 5 min at room temperature.
5. Signal was measured as median relative luminescence units on a ViewLux (PerkinElmer) multiplate reader.
[1] Heske CM, Davis MI, Baumgart JT, Wilson K, Gormally MV, Chen L, Zhang X, Ceribelli M, Duveau DY, Guha R, Ferrer M, Arnaldez FI, Ji J, Tran HL, Zhang Y, Mendoza A, Helman LJ, Thomas CJ. Matrix Screen Identifies Synergistic Combination of PARP Inhibitors and Nicotinamide Phosphoribosyltransferase (NAMPT) Inhibitors in Ewing Sarcoma. Clin Cancer Res. 2017 Dec 1;23(23):7301-7311. doi: 10.1158/1078-0432.CCR-17-1121. Epub 2017 Sep 12. PMID: 28899971; PMCID: PMC6636827.
With O=c1ccc2ccc(O)c(O)c2o1 the Potency was “inactive”. With C=C(c1ccc(C(=O)O)cc1)c1cc2c(cc1C)C(C)(C)CCC2(C)C the Potency was “inactive”. For Cc1cc(O)c2c(c1)C(=O)c1cc(O)cc(O)c1C2=O, the Potency was 23.5 µM (active). With C[C@@H](N)C1CCC(C(=O)Nc2ccncc2)CC1 (stereo not given in full) the Potency was “inactive”. For Cc1cccc(C#Cc2ccccc2)n1, the Potency was 3.72 µM (active). With O=C(CCc1ccc(O)cc1)c1c(O)cc(O)cc1O the Potency was 4.69 µM (active). In the case of Nc1cc(C(Cl)=C(Cl)Cl)c(S(N)(=O)=O)cc1S(N)(=O)=O, the Potency is reported as “inactive”. With O=c1c(O)c(-c2ccc(O)cc2O)oc2cc(O)cc(O)c12 the Potency was “inactive”. In the case of Cc1ccc(S(=O)(=O)NC(=O)NN2CC3CCCC3C2)cc1 (stereo not given), the Potency is reported as 23.5 µM (active). For COc1ccc2cc([C@H](C)C(=O)O)ccc2c1, the Potency was “inactive”. For COCCCN1CCC(NC(=O)c2cc(Cl)c(N)c3c2OCC3)CC1, the Potency was 18.7 µM (active). In the case of CCOC(=O)C(C)Oc1cccc2c(=O)n(CC(=O)Nc3ccc4c(c3)OCCO4)ccc12 (stereo not given), the Potency is reported as “inactive”. With Oc1ccc2ccccc2c1SSc1c(O)ccc2ccccc12 the Potency was 26.4 µM (active). With C[C@H](Cc1ccc(O)c(O)c1)[C@@H](C)Cc1ccc(O)c(O)c1 the Potency was 10.5 µM (active). For CCN(CC)C(=S)SSC(=S)N(CC)CC, the Potency was 0.0187 µM (active). In the case of Cc1ccc(Nc2nccc(N(C)c3ccc4c(C)n(C)nc4c3)n2)cc1S(N)(=O)=O, the Potency is reported as 14.8 µM (active). With CC(=O)O[C@H]1C(=O)[C@@]2(C)C([C@H](OC(=O)c3ccccc3)[C@]3(O)C[C@H](OC(=O)[C@H](O)[C@@H](NC(=O)c4ccccc4)c4ccccc4)C(C)=C1C3(C)C)[C@]1(OC(C)=O)CO[C@@H]1C[C@@H]2O (stereo not given in full) the Potency was “inactive”. With CC1Cc2ccccc2N1NC(=O)c1ccc(Cl)c(S(N)(=O)=O)c1 (stereo not given) the Potency was “inactive”. With Cc1nc2n(c(=O)c1CCN1CCC(c3noc4cc(F)ccc34)CC1)CCCC2 the Potency was “inactive”. For O=C(O)c1cn(-c2ccc(F)cc2)c2cc(N3CCNCC3)c(F)cc2c1=O, the Potency was “inactive”. With Nc1ccc(S(N)(=O)=O)cc1 the Potency was “inactive”. For C[C@]12CCC(=O)C=C1CC[C@@H]1[C@H]2[C@@H](O)C[C@@]2(C)[C@H]1CC[C@]2(O)C(=O)CO, the Potency was 0.418 µM (active). For Clc1ccc(C(Cn2ccnc2)OCc2ccc(Sc3ccccc3)cc2)c(Cl)c1 (stereo not given), the Potency was 23.5 µM (active). In the case of CNC[C@@H](O)[C@@H](O)[C@H](O)[C@H](O)CO, the Potency is reported as “inactive”. For COc1ccccc1N1CCN(CCN(C(=O)C2CCCCC2)c2ccccn2)CC1, the Potency was “inactive”. In the case of CC(C)c1ccc2oc3nc(N)c(C(=O)O)cc3c(=O)c2c1, the Potency is reported as “inactive”. With CN(c1nccc(=O)[nH]1)C1CCN(c2nc3ccccc3n2Cc2ccc(F)cc2)CC1 the Potency was “inactive”. In the case of Oc1ccc(-c2nc(-c3ccc(F)cc3)c(-c3ccncc3)[nH]2)cc1, the Potency is reported as “inactive”. With Cc1c(OCC(F)(F)F)ccnc1CS(=O)c1nc2ccccc2[nH]1 (stereo not given) the Potency was “inactive”. With O=C(O)CCNC(=O)c1ccc(N=Nc2ccc(O)c(C(=O)O)c2)cc1 the Potency was “inactive”. In the case of N[C@@H](Cc1cc(I)c(Oc2cc(I)c(O)c(I)c2)c(I)c1)C(=O)O, the Potency is reported as “inactive”. For CCOC(=O)C1=C(O)C(=O)N(Cc2ccccc2)C1, the Potency was 13.2 µM (active). In the case of Nc1ncn([C@H]2C[C@H](O)[C@@H](CO)O2)c(=O)n1, the Potency is reported as “inactive”. In the case of COc1cc2nc(N3CCN(C(=O)C4CCCO4)CC3)nc(N)c2cc1OC (stereo not given), the Potency is reported as “inactive”. With COC(=O)N[C@H](C(=O)N[C@@H](Cc1ccccc1)[C@@H](O)CN(Cc1ccc(-c2ccccn2)cc1)NC(=O)[C@@H](NC(=O)OC)C(C)(C)C)C(C)(C)C the Potency was “inactive”. In the case of NC(=NCc1ccccc1)NC(=O)c1nc(Cl)c(N)nc1N, the Potency is reported as “inactive”. For CNC[C@H](O)c1ccc(O)c(O)c1, the Potency was 42.9 µM (active). With COc1cc(C(C)=O)ccc1OCCCN1CCC(c2noc3cc(F)ccc23)CC1 the Potency was 13.2 µM (active). In the case of CC(C)(S)[C@@H](N)C(=O)O, the Potency is reported as “inactive”. In the case of CCCc1cc(=O)[nH]c(=S)[nH]1, the Potency is reported as “inactive”.
